# Test results reported in PubChem BioAssay (NCI).
# The panel holds about 83,000 compounds, 20% with a hit somewhere; the sample as a whole holds those more often.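 Growth was measured after 48 h exposure to one concentration of compound in 96-well plates. Values under 10 count as active.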 Active and inactive are the calls of the source.
# Tested on: CCRF-CEM leukemia
# Experiment: NCI-60 one-dose screen, 48 h (100 = growth as untreated, 0 = no growth, -100 = all killed)
# Settings: 10 µM unless noted
row,Structure (SMILES),growth
1,O=[N+]([O-])c1ccc(N/N=C/c2c(O)ccc3ccccc23)nc1,2.5% (active)
2,COc1cc(/C=C/c2nnc(-c3cc(-c4ccccc4)n[nH]3)o2)cc(OC)c1OC,75.9% (inactive)
3,COc1cc2c(-c3nc4cc(Cl)c(F)cc4s3)cc(=O)oc2c(C)c1OC,-72.5% (active)
4,COc1cccc(-c2nnc(N)o2)c1,103% (inactive)
5,CSc1nc2c(c(=O)n1C)C(c1ccccc1)C1=C(N2)/C(=C/c2ccccc2)CCC1 (stereo not drawn),20.6% (inactive)
6,CCCCCCC/C(=N\N=C(N)N)c1ccc(O)cc1,39.7% (inactive)
7,C[N+]1(CCC[N+]2(C)C[C@@H]3[C@H](C2)[C@@H]2C=C[C@H]3C2)CCOCC1 (stereo partly drawn),110% (inactive)
8,O=C(CCc1nnc(SCc2ccccc2)s1)c1nc2ccccc2[nH]1,68.1% (inactive)
9,c1csc([C@@H]2C[C@@H]3Cc4ccc5ccccc5c4N2O3)c1,75.8% (inactive)
10,O=C1/C(=C/c2ccc([N+](=O)[O-])s2)Oc2ccc(Br)cc21,-3.33% (active)
11,CCCCCCC(C)(O)c1ccccc1 (stereo not drawn),91.9% (inactive)
12,CCN1C2=C(SC(=S)C1=C1SC(C(=O)OC)=C(C(=O)OC)S1)SC(=Nc1ccc(OC)cc1)C2=O,4.67% (active)
13,CCOc1nc(-c2ccccc2)cc2c(O)c(-c3nnco3)[nH]c(=O)c12,15.7% (inactive)
14,COc1cccc2c1O/C(=C\c1c([N+](=O)[O-])ncn1C)C2=O,-7.36% (active)
15,C=Cc1nn2c(CCC(=O)c3nc4ccccc4[nH]3)nnc2s1,104% (inactive)
16,CCOC(=O)C(C(C)=O)c1nc2sc3cc(Cl)ccc3n2c(=N)c1C#N (stereo not drawn),163% (inactive)
17,COc1ccc2nccc(/C=C/c3ccnc4ccc(OC)cc34)c2c1,59.6% (inactive)

row,Structure (SMILES),growth
1,COc1ccc(-c2c(-c3cc(OC)c(OC)c(OC)c3)noc2N)cc1,9.85% (active)
2,COc1ccc(-c2cc(C(=O)Nc3nc4cc(C)c(C)cc4s3)nc3cc(-c4ccccc4)nn23)cc1OC,84.2% (inactive)
3,COc1ccc(-c2cc(Cc3cccs3)c(=O)n(Cn3ccc4ccccc43)n2)cc1,66% (inactive)
4,COc1ccc(-c2cc(Cc3cccs3)c(=O)n(Cn3cncn3)n2)cc1,102% (inactive)
5,Cn1c(=O)c2c(nc(Br)n2CCC(=O)Nc2ccc(F)cc2)n(C)c1=O,99.5% (inactive)
6,COc1ccc(/C=C/C(=O)Nc2cccnc2Nc2ccc(F)cc2)cc1,112% (inactive)
7,O=C1NCC(Nc2ccc(Br)cc2Cl)C(=O)N1 (stereo not drawn),116% (inactive)
8,Cc1cc(C)c2c(c1)N1OC(C2)C[C@H]1/C=C/c1ccccc1 (stereo partly drawn),92.9% (inactive)
9,Cc1cc(=O)n2n1-c1ccc(Cl)cc1NC(=O)C2,82.6% (inactive)
10,CC[C@H](C)C(=O)O[C@H]1C[C@@H](C)C=C2C=C[C@H](C)[C@H](CC[C@@H]3C[C@@H](O)CC(=O)O3)[C@H]21,72.9% (inactive)
11,O=C1/C(=C/c2ccc([N+](=O)[O-])o2)Oc2ccc(Br)cc21,66.2% (inactive)
12,O=C1NCN(c2ccccc2)C12CCN(CCCC(c1ccc(F)cc1)c1ccc(F)cc1)CC2,94.4% (inactive)
13,N#Cc1cnc2cc(OC[C@H](O)CO)c(NC(=O)CC3CSSC3)cc2c1Nc1ccc(OCc2cccc(F)c2)c(Cl)c1,-81.8% (active)
14,COc1ccc(OC)c2c1[nH]c(=O)c1c3ccccc3cn21,-48.7% (active)
15,COc1cc(C2CC(=O)Nc3c2cc(Br)c2ccccc32)cc(Br)c1OC (stereo not drawn),11.1% (inactive)
16,COC(=O)CCC1=C(C)/C(=C/c2[nH]c(-c3ccc[nH]3)cc2OC)N=C1C,-23.6% (active)
